This excerpt belongs to a sample that is enriched for hits.
TTR transcr act = TTR transcription activators in neuroblastoma reporter cells, primary screen, cell-based, luminescence, SH-SY5Y, TTR promoter Gaussia luciferase; 92,000 compounds, 1.3% hits; 100% = recombinant luciferase protein wells; activation, % at 16.7 µM;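 active = activation above the mean of all tested compounds plus 3 SD, cut at about 9.5% in these data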;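 also: cells exposed to compounds for one day before reading; 0% = median of all test compound wells on the plate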
HuH7 TTR inh = TTR promoter reporter inhibitors in hepatoma cells, counter-screen for TTR transcription activator project, cell-based, luminescence, HuH7 hepatoma; shares compounds with TTR transcr act; HuH7 TTR promoter-Gaussia luciferase reporter; inhibition, % at 16.7 µM; 1,100 compounds, 4% hits;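 active = average inhibition above the solvent-only control wells' mean plus 3 SD, cut at about 15% in these data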;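 also: 0% = cells with DMSO only and 100% = cells with inhibitor control FD; inhibitors lower well luminescence so higher value means more inhibition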
TTR act confirm = TTR transcription activators, retest, confirmation, cell-based, luminescence, SH-SY5Y, triplicate | activation, % at 16.7 µM | SHSY5Y TTR promoter Gaussia luciferase; 100% = purified Lucia enzyme wells, no cells | AID 1117280, 2014 | 1,100 tested, under 10 active | shares compounds with TTR transcr act;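 active = mean activation above a set limit taken from the earlier primary screen, cut at about 11% in these data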;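 also: 0% = DMSO-treated cells and 100% = recombinant Lucia luciferase without cells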
* = called active by the depositor.

NNC(=O)Cc1cccc2ccc(Cl)cc12 was read as TTR transcr act 1.2.
Screening NC(=O)c1ccc(NC(=O)c2ccc3c(c2)OCO3)cc1 returned TTR transcr act 1.2.
`CC1=C(C(=O)N(C(C)C)C(C)C)CC(CC(=O)NCc2cccc3ccccc23)C(=O)N1Cc1ccccc1` (configuration not stated) gave TTR transcr act -1.2.
For Cc1ccc(-c2nc3cc(C)c(Br)c(C)n3c2CC2CCCCC2)cc1 the results were TTR transcr act 9.8*, HuH7 TTR inh -9.2 and TTR act confirm -0.2.
For O=C1C(c2ccccc2)=[N+]([O-])c2ccccc21 the results were TTR transcr act -5.8.
`CC1(C(=O)NS(=O)(=O)Cc2ccccc2)CCN1C(=O)C1(c2ccc(Cl)cc2)CCC1` (configuration not stated) gave TTR transcr act 1.9.
Screening COc1ccc(C(=O)N[C@H]2CC[C@@]34CCCN3C(=O)CCC[C@H]4[C@H]2C)cc1 returned TTR transcr act 0.3.
`CCn1c(O)c(N=NC(=O)c2cccs2)c2ccccc21` gave TTR transcr act 0.1.
CC(=O)c1ccc(NC(=O)NNS(=O)(=O)c2ccc(F)cc2)cc1 was read as TTR transcr act -1.5.
For COc1ccc(-c2ccc(C(=O)NCc3ccc(N(C)C)cc3)c3occc23)c(C)c1 the results were TTR transcr act -2.1.
Screening COC(=O)[C@]12C[C@H](CC(=O)NCCc3ccccc3OC)C(=O)N(CCc3ccc(OC)c(OC)c3)C1=C[C@H](C(C)C)O[C@@H]2C1CC1 returned TTR transcr act -1.6.
CC(C)(C)NC(=O)c1nn(Cc2ccccc2)c(=O)c2ccccc12 was read as TTR transcr act 10.2*, HuH7 TTR inh -27.1 and TTR act confirm 0.0.
Screening CCOc1ccc(OCC)c(NC(=O)C2CCCN(C(=O)c3ccc(Cl)cc3)C2)c1 (configuration not stated) returned TTR transcr act 11.0*, HuH7 TTR inh -15.2 and TTR act confirm -0.1.
For N#C/C(=C\c1cccc(Br)c1)C(=O)N1CCCCC1 the results were TTR transcr act 0.5.
Screening C=CCNC(=O)C12CCC(C)(C(=O)[C@H]1Br)C2(C)C (some centres not stated) returned TTR transcr act -0.5.
For Cn1cccc1CC(=O)N/N=C/C=C/c1ccccc1 the results were TTR transcr act 3.7.
Screening O=S(=O)(c1ccc(SCCOc2ccc(Br)cc2)nc1)N1CCCC1 returned TTR transcr act -1.9.
`O=C(C1CCN(c2nnnn2-c2ccccc2)CC1)N1CCN(c2ccccc2)CC1` gave TTR transcr act -1.5.
CC(C)(C)NC(=O)C(c1cccnc1)N(C(=O)c1cccs1)c1ccc(C(C)(C)C)cc1 (configuration not stated) was read as TTR transcr act 1.6.
CC1(c2ccccc2Cl)NC(=O)N(CC(=O)NCc2ccc3c(c2)OCO3)C1=O (configuration not stated) was read as TTR transcr act 0.4.
Screening O=C1c2cccnc2C(Nc2ccccc2Br)N1Cc1ccco1 (configuration not stated) returned TTR transcr act -1.4.
Screening O=C1N(c2ccccc2)CC2C(c3ccccc3)C(c3ccccc3)N3CCCC123 (configuration not stated) returned TTR transcr act 0.9.
`CC1CCC(NC(=O)C2CCC(CNS(=O)(=O)c3ccc4c(c3)C(C)(C)C(=O)N4C)CC2)CC1` (configuration not stated) gave TTR transcr act -2.0.
For CCOC(=O)Cn1c(=O)oc2cc(S(=O)(=O)NC(C)(C)CC)ccc21 the results were TTR transcr act 0.3.
Clc1ccccc1OCc1nc(-c2ccc(Br)o2)no1 was read as TTR transcr act 0.8.
`O=C(NCCN1CCOCC1)c1c[nH]c2ccc(S(=O)(=O)N3CCOCC3)cc2c1=O` gave TTR transcr act 0.0.
Screening Cc1ccc2nc(SCC(=O)Nc3ccc(C)c(Cl)c3)nc(=O)n2c1 returned TTR transcr act 1.1.
Screening CN(C)c1ccc(C(O)c2cc3ccccc3s2)cc1 (configuration not stated) returned TTR transcr act -1.2.
CNC(=O)c1ccc(NC(=O)CCNC(=O)Nc2ccccc2)cc1 was read as TTR transcr act -0.8.
Screening COc1ccc(CN2CCN(Cc3cccc(Oc4ccccc4)c3)CC2)c(OC)c1OC returned TTR transcr act -1.6.
`CCCc1cc(C(=O)Nc2cccc(-c3nn[nH]n3)c2)sc1C` gave TTR transcr act -1.5.
For CCn1c(CN2CCOCC2)nnc1SCC(=O)Nc1cccc(C)c1 the results were TTR transcr act 21.1*, HuH7 TTR inh -16.5 and TTR act confirm -1.1.
`CCCCOc1ccc(C(=O)N(CC)CC(=O)NCc2cccs2)cc1` gave TTR transcr act -1.7.
Screening O=C(CCN1C(=O)c2ccccc2C1=O)NCc1ccc(Cl)cc1 returned TTR transcr act 2.5.
Screening Cc1ccc(S(=O)(=O)NNC(=O)C2CCN(S(=O)(=O)c3ccc(C)cc3)CC2)cc1 returned TTR transcr act -0.9.
CCOC(=O)Cn1c(=O)oc2cc(S(=O)(=O)N(CCN(C)C)Cc3ccccc3)ccc21 was read as TTR transcr act 0.0.
CCCCN(C(=O)c1cccc(S(=O)(=O)N2CCN(Cc3ccccc3)CC2)c1)c1ccccc1 was read as TTR transcr act 26.7*, HuH7 TTR inh -3.6 and TTR act confirm -0.3.
CC(C)(C)[C@H]1C=C(C(=O)NCc2ccccc2)O[C@@H](OCCCCO)C1 was read as TTR transcr act 18.5*, HuH7 TTR inh -30.9 and TTR act confirm 1.1.
Cc1ccc(NC(=O)CSc2nnc(CN3CCOCC3)n2-c2ccccc2)cc1 was read as TTR transcr act -0.7.
Nc1nnc(CCS(=O)(=O)c2cc(Cl)ccc2Cl)s1 was read as TTR transcr act 23.5*, HuH7 TTR inh -8.4 and TTR act confirm -0.6.
For O=C(CCc1nnc(CCCc2ccccc2)o1)N1CCCCCC1 the results were TTR transcr act -1.4.
`COc1cc2c(cc1OC)C(c1cccc(F)c1)CC(=O)N2` (configuration not stated) gave TTR transcr act 18.1*, HuH7 TTR inh 1.5 and TTR act confirm -0.3.
Screening Cc1ccc(-c2n[nH]c(=S)n2/N=C/c2ccncc2)cc1 returned TTR transcr act 10.0*, HuH7 TTR inh 5.7 and TTR act confirm 0.0.
CCOC(=O)Cc1csc(SCC(=O)N2CCN(c3ccc(OC)cc3)CC2)n1 was read as TTR transcr act -0.1.
`Cc1ccccc1C(C)(O)c1cnc(C)n1Cc1ccccc1` (configuration not stated) gave TTR transcr act 0.5.
For O=C(Cc1cc(=O)[nH][nH]1)N/N=C/c1ccccc1Cl the results were TTR transcr act 6.6.
CC[C@]1(C(=O)OC)[C@H]2C(=O)N(C)C(=O)[C@H]2[C@H]2CN=C(SCc3ccc(OC)cc3)N21 was read as TTR transcr act 1.6.
`Cc1cc(N2CCC[C@@H]2C)nc2ccccc12` gave TTR transcr act 4.3.
Screening CCN(CC)CCNC(=O)Cc1nn(Cc2ccccc2)c(=O)c2ccccc12 returned TTR transcr act 0.2.
For O=C(CN1C(=O)CSc2ccc(S(=O)(=O)N3CCCCC3)cc21)NCc1cccnc1 the results were TTR transcr act 11.1*, HuH7 TTR inh -12.9 and TTR act confirm -0.7.

From PubChem
